Results taken from ChEMBL document CHEMBL1961873, “Compounds: GSK PKIS; Assays: Nanosyn kinase panel” (2012).

What follows are compounds tested against Serine/threonine-protein kinase 26 (Homo sapiens) (UniProt Q9P289). Details: at 1 µM.
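Note: mean inhibition of MST4 kinase activity, reported from the GSK PKIS inhibitor-set screening panel.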

Chain of Serine/threonine-protein kinase 26 (Homo sapiens) (Q9P289 2-416 limits assumed): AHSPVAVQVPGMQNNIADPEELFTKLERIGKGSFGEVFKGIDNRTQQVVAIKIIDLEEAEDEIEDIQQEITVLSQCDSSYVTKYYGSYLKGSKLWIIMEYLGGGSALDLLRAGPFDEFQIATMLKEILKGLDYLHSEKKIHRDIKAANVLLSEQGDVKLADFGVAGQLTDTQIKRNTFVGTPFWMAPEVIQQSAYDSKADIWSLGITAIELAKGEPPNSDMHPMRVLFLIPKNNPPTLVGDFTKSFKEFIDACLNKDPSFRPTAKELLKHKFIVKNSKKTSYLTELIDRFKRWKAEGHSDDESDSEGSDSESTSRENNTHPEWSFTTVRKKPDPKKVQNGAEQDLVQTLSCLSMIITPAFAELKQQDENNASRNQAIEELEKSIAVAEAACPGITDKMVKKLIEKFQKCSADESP

SMILES | inhibition
c1ccc(Nc2ncc(-c3ccccc3)o2)cc1 | 0.04%
CN(C)C(=O)O[C@H]1CN[C@H](C#Cc2cc3ncnc(Nc4ccc(OCc5cccc(F)c5)c(Cl)c4)c3s2)C1 | -0.62%
NS(=O)(=O)c1ccc(N/N=C2\C(=O)Nc3ccc(Cl)cc32)cc1 | 13.4%
O=C1Nc2ccccc2/C1=C/Nc1ccc2[nH]c(=O)[nH]c2c1 | 2.72%
CN1CCN(C(=O)c2ccc(NC(=O)Nc3ccc(N(C)c4ccnc(Nc5ccc(CS(C)(=O)=O)cc5)n4)cc3)cc2)CC1 | 12.8%
COc1ccc(-c2nn3ncccc3c2-c2ccnc(Nc3cccc(C(F)(F)F)c3)n2)cc1 | -0.52%
O=S(=O)(CCOCc1ccc(-c2ccc3ncnc(Nc4ccc(OCc5cccc(F)c5)c(Cl)c4)c3c2)o1)c1ccccc1 | 0.25%
COc1cccc(-n2ncc3c(N/N=C/c4ccc(S(C)(=O)=O)cc4)ncnc32)c1 | 2.58%
Cc1cc(O)cc(C)c1/C=C/c1cncc(C(=O)N(C)C)c1 | 1.13%
Cc1ccc2c(-c3ccnc(Nc4cccc(C(F)(F)F)c4)n3)c(-c3ccccc3)nn2n1 | 13.3%
CS(=O)(=O)CCNCc1nc(-c2ccc3ncnc(Nc4ccc(OCc5cccc(C(F)(F)F)c5)cc4)c3c2)cs1 | 1.5%
Cc1ccc(Nc2ccnc(Nc3cccc(C(N)=O)c3)n2)cc1O | 2.75%
CCS(=O)(=O)c1ccc(OC)c(Nc2ncc(-c3cccc(OC)c3)o2)c1 | -4.12%
COc1cc2ncnc(Nc3ccc(C)c(O)c3)c2cc1OC | -1.08%
COc1cc2ncnc(Nc3ccc4c(cnn4Cc4ccccc4)c3)c2cc1OC | -2.02%
NS(=O)(=O)c1cccc(-c2cc3ccncc3cc2OCc2ccccc2)c1 | -3.77%
Oc1cccc(-c2nc(-c3ccccc3)[nH]c2-c2ccncc2)c1 | 4.67%

SMILES | inhibition
NC(=O)c1sc(-n2cnc3ccccc32)cc1OCc1ccccc1Br | -2.12%
Cc1nc(-c2ccccc2)n2nc(NCCCN3CCOCC3)ncc12 | 0.4%
Cc1ccc(NC(=O)CC2CC2)cc1-c1ccc(C(=O)NCC2CC2)cc1 | 0.9%
NC(=O)c1cccc(Nc2nccc(Nc3cccc(F)c3)n2)c1 | 2.97%
Nc1nccc(C#Cc2cncnc2Nc2ccc(OCc3cccc(F)c3)c(Cl)c2)n1 | -8.32%
NS(=O)(=O)c1ccc(-c2cc3ccncc3cc2OCc2ccccc2)cc1 | 0.38%
CCS(=O)(=O)c1ccc(OC)c(Nc2nccc(N(C)c3ccc4c(C)n[nH]c4c3)n2)c1 | 0.16%
COc1cccc(-n2nc(C)c3c(N/N=C(\C)c4ccncc4)ncnc32)c1 | 1.92%
COC(=O)c1ccc2c(c1)C(=Cc1cc(Br)c(O)c(Br)c1)C(=O)N2 | 15.1%
COc1cccc(-n2ncc3c(N/N=C/c4ccc(C)cc4)ncnc32)c1 | -3.2%
NS(=O)(=O)c1ccc(Nc2cc(-c3cccc(O)c3)n[nH]2)cc1 | -4.6%
Cc1cc(-c2ccccn2)cc(C)c1/C=C/c1cncc(-c2nn[nH]n2)c1 | 5.19%
CCn1c(-c2nonc2N)nc2c(C#CC(C)(C)O)nc(OCCNC)cc21 | -1.03%
O=C(Nc1ccc(Oc2ccc3[nH]c(NC(=O)c4ccco4)nc3c2)cc1)Nc1cc(C(F)(F)F)ccc1F | 0.33%
Cc1ccc2c(-c3ccnc(Nc4ccc5c(c4)OCCO5)n3)c(-c3ccc(C(F)(F)F)cc3)nn2n1 | 0.53%
[O-][S+]1CCN(Cc2ccc(-c3ccc4ncnc(Nc5ccc(OCc6ccccc6)c(Cl)c5)c4c3)o2)CC1 | 1.64%
